Assay results as given in article PMC4336329 (PLoS ONE, 2015).
Screen size: about 310,000 compounds; about 14,000 (4.5%) showed an effect of 50% or more. The effect is printed as a negative number. The full list was thinned out, with strong results kept by preference.

Target: human ether-à-go-go-related gene (hERG) potassium channel (human, UniProt Q12809)
Assay: primary screen, population patch clamp on CHO cells stably expressing hERG; higher = less effect of the substance
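Further: peak tail current of the secondary pulse compared with the same well before compound.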

Sequence of human ether-à-go-go-related gene (hERG) potassium channel (Q12809 whole entry, looked up): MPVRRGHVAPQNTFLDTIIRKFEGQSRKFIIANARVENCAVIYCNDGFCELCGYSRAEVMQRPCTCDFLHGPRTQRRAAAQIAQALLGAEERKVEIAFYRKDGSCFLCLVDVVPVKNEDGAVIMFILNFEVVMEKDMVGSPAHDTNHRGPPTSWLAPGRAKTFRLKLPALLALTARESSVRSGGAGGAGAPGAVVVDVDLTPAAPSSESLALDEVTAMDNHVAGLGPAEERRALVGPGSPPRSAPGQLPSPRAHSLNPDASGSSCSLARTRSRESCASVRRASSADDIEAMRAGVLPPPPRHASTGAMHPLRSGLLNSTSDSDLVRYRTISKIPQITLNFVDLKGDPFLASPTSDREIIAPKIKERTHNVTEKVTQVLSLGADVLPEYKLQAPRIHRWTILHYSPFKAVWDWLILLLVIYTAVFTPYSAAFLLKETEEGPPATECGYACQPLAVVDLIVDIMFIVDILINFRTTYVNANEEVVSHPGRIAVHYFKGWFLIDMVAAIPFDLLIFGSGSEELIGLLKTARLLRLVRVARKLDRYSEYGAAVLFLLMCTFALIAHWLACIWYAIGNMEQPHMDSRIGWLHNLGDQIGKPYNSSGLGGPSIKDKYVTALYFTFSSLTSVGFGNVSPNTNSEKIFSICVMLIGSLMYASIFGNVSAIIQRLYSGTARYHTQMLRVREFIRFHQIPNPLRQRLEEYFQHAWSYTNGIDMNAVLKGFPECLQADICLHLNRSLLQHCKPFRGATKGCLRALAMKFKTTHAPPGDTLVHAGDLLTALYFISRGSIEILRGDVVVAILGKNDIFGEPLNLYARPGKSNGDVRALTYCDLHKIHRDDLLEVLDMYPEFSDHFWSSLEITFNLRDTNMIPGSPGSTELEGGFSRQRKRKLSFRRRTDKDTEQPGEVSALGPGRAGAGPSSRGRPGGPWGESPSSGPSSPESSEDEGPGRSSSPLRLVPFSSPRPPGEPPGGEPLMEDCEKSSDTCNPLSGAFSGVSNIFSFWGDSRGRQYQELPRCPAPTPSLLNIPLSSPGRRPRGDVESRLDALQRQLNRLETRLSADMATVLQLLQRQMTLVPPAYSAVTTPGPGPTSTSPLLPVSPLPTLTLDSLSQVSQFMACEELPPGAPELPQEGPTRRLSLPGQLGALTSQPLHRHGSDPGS

Going from OCCC1CN(C2CCN(c3ccccc3F)CC2)CCN1Cc1ccccc1 (stereo not shown) to COc1cccc(CN2CCN(C3CCN(c4ccccc4F)CC3)CC2CCO)c1 (stereo not shown), the “hERG current change (%, negative = inhibition) at 10uM” value falls from -61.8% to -74.9%.

Compared with Cc1n[nH]c(C)c1Sc1ccccc1N=Cc1cc(Cl)cc([N+](=O)[O-])c1O, CN(c1ccccc1)c1ccc(/C=C(\CCC(=O)O)c2nc3ccccc3s2)cc1[N+](=O)[O-] is higher in “hERG current change (%, negative = inhibition) at 10uM” value: -10.9% for the first, 44.6% for the second.

Going from N#CCSc1nnc(C2CCCCC2)n1-c1ccccc1 to O=C(Cn1nc(-c2ccccc2)nc1-c1ccccc1)OC1CCCCC1, the “hERG current change (%, negative = inhibition) at 10uM” value rises from 4.45% to 7.88%.

First: CCOC(=O)c1c(C)oc2cc(Cl)c(O)c(CN(C)C)c12
Second: CCOC(=O)C1(Cc2cccc(Cl)c2)CCCN(C(=O)c2cc(C)on2)C1 (stereo not shown)
The “hERG current change (%, negative = inhibition) at 10uM” value of the first is higher: -6.79% for the first, -9.8% for the second.

Compared with CC(OC(=O)c1ccc(S(=O)(=O)NCc2ccco2)cc1)C(=O)Nc1ccc(Cl)cn1 (stereo not shown), COc1ccc(CNC(=O)COC(=O)c2ccco2)cc1 is higher in “hERG current change (%, negative = inhibition) at 10uM” value: -39.8% for the first, 28.3% for the second.

Compared with CC(C)C[C@@]12C(=O)N(c3cccc(Cl)c3)C(=O)N1[C@H](c1ccc(Br)cc1)[C@@H]1C(=O)N(C(C)(C)C)C(=O)[C@@H]12, CCCN(C(=O)CCOc1ccc(C(C)(C)C)cc1)c1c(N)n(Cc2ccccc2)c(=O)[nH]c1=O is higher in “hERG current change (%, negative = inhibition) at 10uM” value: 22.7% for the first, 29.7% for the second.

Going from COc1ccc(CNC(=O)Nc2ccc3c(c2)N(C)C(=O)CS3)cc1 to O=C(NCc1ccc(F)cc1)C1CCCN(C(=O)Nc2ccccc2)C1 (stereo not shown), the “hERG current change (%, negative = inhibition) at 10uM” value falls from -0.138% to -38.5%.

First: CCC(C)[C@H](NC(=O)N1CCCCCC1)C(=O)OC (stereo partly shown)
Second: CCOC(=O)N1CCC(N2CCN(S(=O)(=O)c3ccc(C)cc3)CC2)CC1.O=C(O)C(=O)O
The “hERG current change (%, negative = inhibition) at 10uM” value of the first is higher: 5.25% for the first, -19.1% for the second.

Going from O=C(NCc1ccccc1)C1=C[C@@H](c2ccc3c(c2)OCO3)C[C@@H](OCc2ccc(CO)cc2)O1 to Cc1ccccc1OCCC(=O)N(Cc1ccccc1)c1c(N)n(Cc2ccccc2)c(=O)[nH]c1=O, the “hERG current change (%, negative = inhibition) at 10uM” value rises from -25% to -7.3%.

First: CCOc1ccccc1CN1CCN(C2CCN(c3ccccc3F)CC2)CC1CCO (stereo not shown)
Second: CCOc1ccccc1CN1CCN(C2CCC2)CC1CCO (stereo not shown)
The “hERG current change (%, negative = inhibition) at 10uM” value of the first is lower: -71.6% for the first, 27.4% for the second.

First: COc1ccc(CN2CCN(C3CCC3)CC2CCO)c(F)c1 (stereo not shown)
Second: COc1cc(CN2CCN(C3CCC3)CC2CCO)cc(OC)c1 (stereo not shown)
The “hERG current change (%, negative = inhibition) at 10uM” value of the first is higher: 9.71% for the first, 8.54% for the second.

Going from CCOc1ccccc1CN1CCN(C2CCOCC2)CC1CCO (stereo not shown) to COc1ccc(S(=O)(=O)N2CCN(C3CCN(Cc4ccccc4)CC3)CC2)cc1, the “hERG current change (%, negative = inhibition) at 10uM” value falls from 9.47% to -59.4%.

First: Cc1cc(NC(=O)CSc2nnc(Cn3c(=O)sc4ccccc43)n2-c2ccccc2C)no1
Second: COc1ccc2nc(NC(=O)CSCc3c(C)noc3C)sc2c1
The “hERG current change (%, negative = inhibition) at 10uM” value of the first is higher: 2.54% for the first, 1.24% for the second.

Going from Cc1ccc(OC(C)C(=O)N2CCCc3ccccc32)cc1 (stereo not shown) to Cc1ccc(S(=O)(=O)N2CCN(Cc3ccccc3)CC2)cc1, the “hERG current change (%, negative = inhibition) at 10uM” value rises from -16.3% to -9.58%.

Compared with COCCCN(C(=O)CCOc1ccc(C(C)(C)C)cc1)c1c(N)n(Cc2ccccc2)c(=O)[nH]c1=O, COCCCN(C(=O)CCOc1ccc(C)cc1)c1c(N)n(Cc2ccccc2)c(=O)[nH]c1=O is higher in “hERG current change (%, negative = inhibition) at 10uM” value: -62.2% for the first, -20.2% for the second.

Going from Cc1ccccc1OCCC(=O)N(CC(C)C)c1c(N)n(Cc2ccccc2)c(=O)[nH]c1=O to COCCCN(C(=O)CCOc1ccccc1C)c1c(N)n(Cc2ccccc2)c(=O)[nH]c1=O, the “hERG current change (%, negative = inhibition) at 10uM” value rises from -64.4% to -3.05%.

First: C=CCNC(=O)c1ccc2nc(-c3ccccc3)c(-c3ccccc3)nc2c1
Second: CC(=O)Nc1ccccc1-c1nc2ccc(C(=O)N3CCN(c4cc(C)ccc4C)CC3)cc2[nH]c1=O
The “hERG current change (%, negative = inhibition) at 10uM” value of the first is higher: -15.4% for the first, -23.5% for the second.

First: CC(c1ccccc1)C1C(C#N)=C(N)OC2=C1C(=O)CC(C)(C)C2 (stereo not shown)
Second: CC1(C)CC(=O)C2=C(C1)OC(N)=C(C#N)C2c1ccccc1 (stereo not shown)
The “hERG current change (%, negative = inhibition) at 10uM” value of the first is lower: -56.9% for the first, -14.4% for the second.

Going from CC(c1ccccc1)C1C(C#N)=C(N)OC2=C1C(=O)CCC2 (stereo not shown) to O=c1cc(CN2CCN(S(=O)(=O)c3ccccc3)CC2)nc2sccn12, the “hERG current change (%, negative = inhibition) at 10uM” value rises from -6.39% to -2.25%.

Going from O=S(=O)(c1ccccc1)N1CCC(O)(CN2CCN(c3ccccc3)CC2)CC1 to O=S(=O)(c1ccc(Cl)cc1)N1CCC(O)(CN2CCN(Cc3ccccc3)CC2)CC1, the “hERG current change (%, negative = inhibition) at 10uM” value falls from 12.2% to -75.8%.

Compared with O=c1cc(CN2CCN(S(=O)(=O)c3ccc4ccccc4c3)CC2)nc2sccn12, O=c1cc(CN2CCN(S(=O)(=O)c3ccccc3[N+](=O)[O-])CC2)nc2sccn12 is lower in “hERG current change (%, negative = inhibition) at 10uM” value: -25.2% for the first, -53.7% for the second.

Going from COc1ccc(S(=O)(=O)N2CCC(N3CCN(Cc4ccccc4)CC3)CC2)cc1.O=C(O)C(=O)O to Cc1ccc(S(=O)(=O)N2CCN(C3CCN(Cc4ccccc4)CC3)CC2)cc1.O=C(O)C(=O)O, the “hERG current change (%, negative = inhibition) at 10uM” value falls from -39.2% to -76.6%.

Compared with CN1CCN(CC2(O)CCN(S(=O)(=O)c3ccc(Cl)cc3)CC2)CC1, COc1ccc(S(=O)(=O)N2CCN(Cc3ccccc3)CC2)cc1 is higher in “hERG current change (%, negative = inhibition) at 10uM” value: -36% for the first, -19.5% for the second.
